Source: PubChem BioAssay
Calls of active or inactive are those of the source. Unless noted, the rule behind the calls is not given here.

Experiments:
[1] = resazurin metabolic signal in HepG2 cells – cell-based, resazurin fluorescence, 24 h, PK04 Diversity Set, profiling panel (AID 1172); details: HepG2 viability, higher = more signal
[2] = budding yeast growth changes without added modifier – OD600, strain BY4716, 24 h, basal condition, primary screen (AID 1173); details: S. cerevisiae BY4716 growth, OD600, 24 h; higher = more signal, called active from +8 up or from −8 down
[3] = viability profiling in MM1S myeloma cells – cell-based, resazurin fluorescence, basal, 24 h, PK04 Diversity Set, profiling panel (AID 1174); details: higher = more signal, called active from +8 up or from −8 down;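 note: MM1S multiple myeloma cell line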
[4] = biological target: Dihydroorotate dehydrogenase (quinone), mitochondrial (Plasmodium falciparum (isolate 3D7)) (UniProt Q08210); experiment: inhibition of P. falciparum DHODH – biochemical, C-terminal His tag, absorbance 600 nm, primary screen (AID 1175); details: PfDHODH enzyme, DCIP absorbance 600 nm; higher = more signal, called active from +8 up or from −8 down;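 note: recombinant parasite enzyme with a five histidine tag at its C terminus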
[5] = inhibition of PAO1 biofilm formation – strain PAO1, LB-PBS medium, absorbance 600 nm, primary screen (AID 1176); details: P. aeruginosa PAO1 growth/biofilm, A600, 12 h; higher = more signal
[6] = growth modulation of vineyard yeast isolate – strain RM11-1a, OD600, basal, 24 h, primary screen (AID 1177);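 note: cultures grown under basal conditions with no added stressor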; details: S. cerevisiae RM11-1a growth, OD600, 24 h; higher = more signal, called active from +8 up or from −8 down
[7] = growth of efflux-deficient E. coli DRC39 – strain DRC39, OD650, 24 h, E. coli filamentation inducers, primary screen (AID 1178);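 note: growth measured as culture turbidity by optical density at 650 nm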; details: E. coli DRC39 acrAB, higher = more signal, called active from +8 up or from −8 down
[8] = growth of efflux-deficient E. coli DRC39 – strain DRC39, OD650, 48 h, E. coli filamentation inducers, primary screen (AID 1179);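 note: screen aims at cell division blockers that make cells filament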; details: E. coli DRC39 delta-acrAB growth, higher = more signal, called active from +8 up or from −8 down
[9] = viability profiling in RPMI8226 myeloma cells – cell-based, resazurin fluorescence, basal, 24 h, PK04 Diversity Set, profiling panel (AID 1180); details: higher = more signal;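 note: RPMI8826 multiple myeloma cell line at 5000 cells per well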
[10] = biological target: E3 ubiquitin-protein ligase XIAP (Homo sapiens) (UniProt P98170); experiment: small molecules binding XIAP protein – biophysical, small-molecule microarray, fluorescence 635 nm, primary screen (AID 1181); details: higher = more signal;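 note: score merges 667 nm emission and signal to noise over triplicate slides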
[11] = tested on: XIP peptide (Xip251-270) binding; experiment: XIP fragment 251-270 binding compounds – biochemical, small-molecule microarray, fluorescence 635/667 nm, 0.1 µg/mL protein, primary screen (AID 1182); details: fluorescent protein binding, 635 nm, higher = more signal, called active from +8 up or from −8 down
XIP peptide (Xip251-270) = experiment: compounds binding XIP fragment 251-270 – biochemical, small-molecule microarray, fluorescence 635/667 nm, 0.5 µg/mL protein, primary screen (AID 1183); details: fluorescence 635 nm, higher = more signal
[12] = blood-stage malaria parasite viability loss – strain 3D7, DAPI fluorescence, 100 nL, primary screen (AID 1184);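 note: parasites grown inside human red blood cells in medium with human serum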; details: P. falciparum 3D7 growth, 3 d, higher = more signal
[13] = biological target: Homeobox protein Hox-A13 (Mus musculus) (UniProt Q62424); experiment: disruptors of Hoxa13 oligonucleotide interaction – biochemical, fluorescence polarization, labeled oligonucleotide, primary screen (AID 1185); details: Hoxa13:DNA binding, 15 min, higher = more signal, called active from +8 up or from −8 down
[14] = blockers of DNA damage checkpoint Chk1 activation – imaging, HeLa, hydroxyurea, phospho-Chk1 antibody, percent positive cells, primary screen (AID 1186); details: hydroxyurea-induced phospho-Chk1 immunofluorescence imaging, higher = more signal
[15] = blockers of DNA damage checkpoint Chk1 activation – imaging, HeLa, hydroxyurea, phospho-Chk1 nuclear intensity, primary screen (AID 1187); details: hydroxyurea-induced phospho-Chk1 immunofluorescence imaging, higher = more signal

E3 ubiquitin-protein ligase XIAP (Homo sapiens), sequence (P98170 whole entry, looked up, the tested form may be a part): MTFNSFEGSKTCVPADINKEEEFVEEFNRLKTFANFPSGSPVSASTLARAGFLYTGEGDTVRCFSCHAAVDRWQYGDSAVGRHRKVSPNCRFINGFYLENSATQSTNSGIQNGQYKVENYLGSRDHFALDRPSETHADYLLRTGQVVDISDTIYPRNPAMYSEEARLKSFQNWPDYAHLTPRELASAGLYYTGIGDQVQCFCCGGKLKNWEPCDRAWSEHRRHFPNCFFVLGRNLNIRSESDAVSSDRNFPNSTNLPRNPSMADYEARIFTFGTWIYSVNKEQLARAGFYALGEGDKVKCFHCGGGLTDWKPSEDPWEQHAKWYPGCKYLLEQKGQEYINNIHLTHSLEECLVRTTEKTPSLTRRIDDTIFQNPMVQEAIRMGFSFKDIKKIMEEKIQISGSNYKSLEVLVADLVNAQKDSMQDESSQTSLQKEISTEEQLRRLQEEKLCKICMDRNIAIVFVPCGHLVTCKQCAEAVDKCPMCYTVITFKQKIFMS
Dihydroorotate dehydrogenase (quinone), mitochondrial (Plasmodium falciparum (isolate 3D7)), sequence (Q08210 whole entry, looked up): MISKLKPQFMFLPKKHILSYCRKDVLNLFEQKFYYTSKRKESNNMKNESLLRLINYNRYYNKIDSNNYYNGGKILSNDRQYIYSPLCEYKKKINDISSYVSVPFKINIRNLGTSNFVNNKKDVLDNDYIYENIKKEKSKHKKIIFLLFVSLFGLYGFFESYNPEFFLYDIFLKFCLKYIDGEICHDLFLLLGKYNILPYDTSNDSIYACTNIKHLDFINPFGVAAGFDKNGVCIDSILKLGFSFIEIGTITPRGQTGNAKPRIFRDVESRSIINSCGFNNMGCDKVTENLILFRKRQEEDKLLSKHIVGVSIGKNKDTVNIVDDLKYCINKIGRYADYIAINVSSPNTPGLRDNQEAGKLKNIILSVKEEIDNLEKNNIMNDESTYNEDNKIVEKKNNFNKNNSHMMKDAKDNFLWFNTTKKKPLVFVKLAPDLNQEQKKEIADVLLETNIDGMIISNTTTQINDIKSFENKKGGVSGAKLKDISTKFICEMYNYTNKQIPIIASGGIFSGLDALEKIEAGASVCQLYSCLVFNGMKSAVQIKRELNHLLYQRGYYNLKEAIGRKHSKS
Homeobox protein Hox-A13 (Mus musculus), sequence (Q62424 whole entry, looked up): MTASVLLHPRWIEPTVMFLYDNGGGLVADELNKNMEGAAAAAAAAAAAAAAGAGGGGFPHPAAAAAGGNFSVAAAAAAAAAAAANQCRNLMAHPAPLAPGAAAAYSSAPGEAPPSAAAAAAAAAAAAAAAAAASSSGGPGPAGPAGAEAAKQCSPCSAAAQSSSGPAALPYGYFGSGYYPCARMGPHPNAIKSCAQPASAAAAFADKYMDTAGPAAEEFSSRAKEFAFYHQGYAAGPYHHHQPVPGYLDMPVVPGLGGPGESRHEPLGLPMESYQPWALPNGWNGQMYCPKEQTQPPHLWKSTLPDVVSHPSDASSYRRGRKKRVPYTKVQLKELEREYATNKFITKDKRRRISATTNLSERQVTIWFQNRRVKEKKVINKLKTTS

| Compound | z-score [1] | z-score [2] | z-score [3] | composite z-score [4] | z-score [5] | z-score [6] | z-score [7] | z-score [8] | z-score [9] | composite z-score [10] | composite z-score [11] | composite z-score (XIP peptide (Xip251-270)) | z-score [12] | z-score [13] | z-score [14] | z-score [15] |
| --- | --- | --- | --- | --- | --- | --- | --- | --- | --- | --- | --- | --- | --- | --- | --- | --- |
| CCCc1cccc(=O)o1 | 0.866 | 0.68 (inactive) | 0.821 (inactive) | -0.661 (inactive) | 0.353 (inactive) | -0.243 (inactive) | -0.161 (inactive) | 0.846 (inactive) | 0.819 | -0.0721 | 0.684 (inactive) | -0.0514 | 0.581 | -1.77 (inactive) | 0.0999 (inactive) | 0.549 (inactive) |
| CON(C)C(=O)C=C1C[C@@H](c2cccc(Cl)c2)O[C@@H](c2cccc(Cl)c2)O1 | 0.485 | -0.283 (inactive) | 0.0896 (inactive) | -0.558 (inactive) | -0.184 (inactive) | 1.21 (inactive) | -0.471 (inactive) | 0.134 (inactive) | 0.515 | -0.0827 | 2.75 (inactive) | 0.454 | -2 | -3.48 (inactive) | -0.0938 (inactive) | -0.0296 (inactive) |
| O=C1O[C@@H](c2ccccc2)[C@@H](c2ccccc2)N2[C@@H](c3ccc(O)cc3)[C@]3(C(=O)Nc4ccc(C#CCCO)cc43)[C@@H](C(=O)Nc3nc4ccccc4s3)[C@H]12 | 0.43 | 0.442 (inactive) | 0.307 (inactive) | -0.292 (inactive) | 0.513 (inactive) | 0.948 (inactive) | -0.0791 (inactive) | 0.282 (inactive) | 0.73 | -0.0918 | 0.336 (inactive) | 0.732 | 0.204 | -0.524 (inactive) | 0.151 (inactive) | 0.283 (inactive) |
| C=C(CCCC)C(=O)CC[C@@H](OC(=O)c1ccccc1-c1ccccc1C(=O)O)c1cccc(OCCO)c1 | -0.269 | -1.46 (inactive) | -0.348 (inactive) | -0.556 (inactive) | 0.543 (inactive) | 0.134 (inactive) | -0.285 (inactive) | -0.549 (inactive) | -0.301 | -0.23 | 1.03 (inactive) | 0.204 | -2.46 | -5.72 (inactive) | 0.456 (inactive) | 0.408 (inactive) |
| COc1cc2c(cc1OC)CN(C(=O)[C@H]1[C@@H]3C(=O)O[C@@H](c4ccccc4)[C@@H](c4ccccc4)N3[C@@H](c3ccc(OCCO)cc3)[C@]13C(=O)Nc1ccc(C#CCCO)cc13)CC2 | 0.687 | 2.35 (inactive) | 0.113 (inactive) | 0.129 (inactive) | 1.56 (inactive) | 2.49 (inactive) | -0.321 (inactive) | -0.61 (inactive) | 0.969 | -0.351 | 0.527 (inactive) | 0.692 | -2.06 | 1.96 (inactive) | 0.0312 (inactive) | 0.157 (inactive) |
| O=C(CS)NCCCCCCNC(=O)[C@H]1C[C@H]2C(=O)N[C@@H](Cc3ccccc3)C(=O)N2[C@H]1c1cccc(OCCO)c1 | -0.351 | 0.765 (inactive) | -0.453 (inactive) | -0.439 (inactive) | 0.889 (inactive) | 0.765 (inactive) | -0.0049 (inactive) | 0.57 (inactive) | -0.614 | 0.316 | 0.168 (inactive) | 0.825 | 0.107 | -1.03 (inactive) | -0.0078 (inactive) | 0.671 (inactive) |
| CCOC(=O)C1=CC[C@@H](c2cc(Cl)ccc2Cl)N(S(=O)(=O)c2ccc(C)cc2)[C@H]1c1ccc(OC)cc1 | 0.292 | 2.05 (inactive) | -1.34 (inactive) | 0.658 (inactive) | 0.0767 (inactive) | 2.28 (inactive) | -0.61 (inactive) | -1.03 (inactive) | -1.97 | 0.179 | -0.244 (inactive) | -0.837 | -1.41 | -1.08 (inactive) | -0.256 (inactive) | -0.611 (inactive) |
| COc1ccc([Si](C)(C)[C@@H]2[C@@H](CC(=O)N3CCC[C@H]3CO)O[C@]3(C(=O)N(Cc4ccc(N5C(=O)c6cccc7cccc5c67)cc4)c4ccccc43)[C@H]2C)cc1 | -2.57 | 0.165 (inactive) | -2.82 (inactive) | -0.0108 (inactive) | -0.012 (inactive) | 1.36 (inactive) | 0.3 (inactive) | -0.138 (inactive) | -4.75 | -0.0386 | 0.353 (inactive) | 0.792 | -2.09 | -3.19 (inactive) | 0.48 (inactive) | 0.451 (inactive) |
| C=CC1c2cc(O)c(OC)cc2CCN1Cc1sc2ccccc2c1Cl (stereo not drawn) | -0.62 | -18.3 (active) | -0.467 (inactive) | -1.04 (inactive) | -0.227 (inactive) | -3.6 (inactive) | 0.243 (inactive) | -0.404 (inactive) | -0.802 | 0.265 | 0.51 (inactive) | 0.618 | -0.614 | -2.71 (inactive) | 0.326 (inactive) | -0.0459 (inactive) |
| Cc1c(NC(=O)/C(C#N)=C/C=C/c2ccc(N(C)C)cc2)c(=O)n(-c2ccccc2)n1C | 0.29 | -0.312 (inactive) | 0.514 (inactive) | -0.186 (inactive) | -0.103 (inactive) | -0.246 (inactive) | 1.78 (inactive) | -0.202 (inactive) | 1.08 | 0.0899 | 1.41 (inactive) | 0.7 | -0.46 | -13.8 (active) | 0.348 (inactive) | 0.996 (inactive) |
| CC(C)C(O)C1C=CC2C(=O)N(C)C(=O)C2N1Nc1ccccc1 (stereo not drawn) | -0.0778 | -0.411 (inactive) | -0.84 (inactive) | -0.482 (inactive) | 0.931 (inactive) | 0.0222 (inactive) | -0.219 (inactive) | -0.434 (inactive) | -1.29 | 0.0159 | 0.292 (inactive) | 0.655 | 0.771 | -1.81 (inactive) | 0.331 (inactive) | 0.193 (inactive) |
| CN1C(=O)C2C=CC(C(O)c3c(F)cccc3Cl)N(Nc3ccccc3)C2C1=O (stereo not drawn) | -0.203 | -1.03 (inactive) | -0.682 (inactive) | 0.061 (inactive) | 0.627 (inactive) | -0.284 (inactive) | -1.11 (inactive) | -0.618 (inactive) | -0.679 | 0.0651 | -0.108 (inactive) | 0.324 | 1.04 | -3.42 (inactive) | 0.563 (inactive) | 0.463 (inactive) |
| CC[C@@H]1[C@H]2C3C(=O)N(CC)C(=O)C3CC(=O)[C@H]2[C@H](c2ccc(C)cc2)N1S(=O)(=O)c1ccc(C)cc1 (stereo partly drawn) | -0.881 | 0.252 (inactive) | -0.25 (inactive) | -0.0972 (inactive) | -0.144 (inactive) | 0.561 (inactive) | -0.339 (inactive) | 0.25 (inactive) | -0.695 | -0.119 | 0.117 (inactive) | 0.643 | -0.915 | -4.84 (inactive) | 0.2 (inactive) | -0.264 (inactive) |
| CO[C@H]1O[C@H](CO)[C@@H](OC(=O)c2ccc(Br)cc2)[C@@H]2OC(=O)[C@@H](Cc3ccc4ccccc4c3)C/C=C/C[C@H](Cc3ccc4ccccc4c3)C(=O)O[C@@H]12 | -0.213 | -1.23 (inactive) | -0.612 (inactive) | -1.92 (inactive) | -0.649 (inactive) | -1.34 (inactive) | 0.738 (inactive) | 1.03 (inactive) | 0.402 | 0.0848 | 1.08 (inactive) | 0.266 | -0.0936 | -5.67 (inactive) | -0.555 (inactive) | -0.449 (inactive) |
| CCOC(=O)C[C@H]1[C@H](OC(=O)c2ccccc2-c2ccccc2)[C@@H](NC(=O)CC(C)C)c2cc(OCCCO)ccc2N1C(=O)c1ccc2ccccc2n1 | -0.208 | 0.706 (inactive) | 0.0612 (inactive) | -0.112 (inactive) | -0.483 (inactive) | -0.078 (inactive) | -0.418 (inactive) | -0.0818 (inactive) | -0.0139 | 0.0993 | 2.34 (inactive) | 0.0366 | 1.65 | -3.94 (inactive) | 0.222 (inactive) | -0.537 (inactive) |
| CC(C)NC(=O)[C@@]1(C)c2ccccc2C(=O)N(C(C)C)[C@H]1c1ccc(CO)cc1 | -1.1 | -0.106 (inactive) | -0.822 (inactive) | 0.127 (inactive) | 0.972 (inactive) | -0.553 (inactive) | 0.0378 (inactive) | -0.611 (inactive) | -0.43 | 0.0982 | 3.06 (inactive) | 0.884 | -0.568 | -2.26 (inactive) | 0.244 (inactive) | 0.246 (inactive) |
| NC(=O)N1C(=O)C2C(C1=O)C1C=C(c3ccc(CO)cc3)C2C(C2CC2)N1Cc1sc2ccccc2c1Cl (stereo not drawn) | -0.131 | -2.55 (inactive) | -1.06 (inactive) | -2.67 (inactive) | -0.836 (inactive) | -0.484 (inactive) | 0.927 (inactive) | 0.112 (inactive) | -1.23 | -0.117 | 0.703 (inactive) | 0.726 | -2.1 | -2.31 (inactive) | -0.0244 (inactive) | -0.0866 (inactive) |
| CCCCC(CC)C(O)C1C=CC2C(=O)N(c3ccccc3)C(=O)C2N1Nc1ccc([N+](=O)[O-])cc1 (stereo not drawn) | -0.383 | -0.148 (inactive) | -0.201 (inactive) | 0.41 (inactive) | 0.837 (inactive) | -0.066 (inactive) | -0.948 (inactive) | -0.979 (inactive) | -0.759 | -0.02 | 0.389 (inactive) | 0.624 | 0.0352 | -3.6 (inactive) | 0.332 (inactive) | -0.383 (inactive) |
